Data published in PubChem BioAssay (NCATS).
Where “and” joins values, the source holds several entries; their conditions need not be identical. Identical values can stand only once. Records with an inconclusive call do not appear. Calls of active or inactive are those of the source. Calls follow the shape of the full dose curve.

Assay: qHTS Assay for Lipid Storage Modulators (AID 1519); as to activity change, negative = inhibition: % is scaled to controls: 0 for no effect and ±100 for the full control effect
Conditions: Drosophila S3 cells, BODIPY lipid droplet/cell ratio, laser cytometry, cells loaded with oleic acid
Description: NIH Molecular Libraries Probe Production Centers Network [MLPCN]
NIH Chemical Genomics Center [NCGC]
Assay Submitter (PI): Beller, Mathias; Max-Planck-Institut fur Biophysikalische Chemie
NCGC Assay Overview: Storing lipids as a reservoir for energy or the anabolism of elementary metabolites is a common feature of probably all cells and is conserved from bacteria to humans. The universal cellular lipid storage organelle is the so-called lipid storage droplet (LD). Although ubiquitous, LDs share a simple structure composed of a hydrophobic core that harbors the storage lipids, which is shielded by a droplet-specific phospholipid monolayer to which proteins are attached. The current model of LD biogenesis involves an incorporation of the lipid core into the membrane leaflets of the endoplasmic reticulum (ER) followed by a subsequent budding-like maturation of a LD, which ultimately pinches off. Once released, LD volume can increase by localized lipogenesis or fusion of existing droplets. Storage lipids are re-mobilized enzymatically by lipase activity. Lipase regulation in the adipocyte is heavily studied and involves multiple components including catecholamine signaling, the LD-associated proteins Perilipin and comparative gene identification-58 (CGI-58) and at least two lipases named hormone sensitive lipase (HSL) and adipocyte triglyceride lipase (ATGL). LD regulation outside of the adipocyte is poorly understood and only few components are known. However, there is an urgent need to learn more about ectopic fat depots as mislocalized storage of lipids, for example in the liver or muscle, is an eminent health problem associated with insulin resistance or the metabolic syndrome. We developed a laser-scanning cytometer assay to enable 1,536-well screening and combined the results of the small molecules screen with an RNAi database based on lipid storage.
NCGC Assay Protocol Summary:
We dispensed 4 uL of cells at 1.25 x 10^6 cells/mL into LoBase Aurora COC 1,536-well plates (black walled, clear bottom) with a bottle-valve solenoid-based dispenser (Aurora) to obtain 5,000 cells/well. Triacsin C (Sigma-Aldrich T-4540), an inhibitor of long-chain fatty acyl CoA synthetase that blocks synthesis of triglycerides, was used as a positive control for lipid under-storage. A total of 23 nL of compound solution of different concentrations were transferred to the assay plates using a Kalypsys pin tool equipped with a 1,536-pin array containing 10-nL slotted pins (FP1S10, 0.457-mm diameter, 50.8 mm long; V&P Scientific). One microliter of oleic acid (400 uM) was added, and the plate was lidded with stainless steel rubber gasket lined lids containing pinholes. […] Fluorescence was detected by excitation of the fluorophores with a 488-nm laser on an Acumen Explorer (TTP Lab Tech). The total intensity in channel 1 (500-530 nm) reflected lipid droplet accumulation. […] The ratio of the total intensity in PMT channel 1 over total intensity of channel 3 was also calculated. Percent activity was computed relative to an internal control (100% inhibited lipid droplet deposition due to the presence of 20 uM Triacsin C), which was added to 32 wells/plate.

[1] = measured here: cell count channel max response
[2] = measured here: lipid channel max response

Compound	activity change, negative = inhibition (at 25.7 µM (top of the series))	activity change, negative = inhibition (at 57.5 µM (top of the series))	max response [1]	max response [2]
c1ccc(CC2=NCCN2)cc1	0.322% (inactive)	2.41% (inactive)	-5.46% and 11.2%	-4.35% and 15.7%
CCOC(=O)Nc1ccc2c(c1)N(C(=O)CCN1CCOCC1)c1ccccc1S2	-4.54% (inactive)		-0.906%	-3.86%
CCN(CC)CCNc1ccc(CO)c2sc3ccccc3c(=O)c12	-5.73% (inactive)	-11.5% (inactive)	-10.2% and 2.62%	-16.8% and -5.8%
COc1cc(C(=O)NCc2ccc(OCCN(C)C)cc2)cc(OC)c1OC	-1.74% (inactive)		-6.84%	-7.91%
CCCN(CCC)S(=O)(=O)c1ccc(C(=O)O)cc1	-2.1% (inactive)	1.2% (inactive)	0.958% and 6.83%	0.939% and 10.4%
CC[C@H](c1ccc(O)cc1)[C@@H](CC)c1ccc(O)cc1	-3.44% (inactive)		-23%	-23.9%
CCc1oc2ccccc2c1C(=O)c1cc(Br)c(O)c(Br)c1	0.0966% (inactive)		-13%	-17.1%
O=C(CCCN1CC=C(n2c(=O)[nH]c3ccccc32)CC1)c1ccc(F)cc1	1.32% (inactive)	14.6% (inactive)	-13.4% and 7.49%	-9.23% and 27.6%
COc1ccc(C(=O)c2ccccc2)c(O)c1	-0.0822% (inactive)	9.05% (inactive)	-14% and -2.88%	-14.1% and 8.45%
CCCCCN=C(N)N/N=C/c1c[nH]c2ccc(OC)cc12		10.2% (inactive) and 3.1% (inactive)	15.4% and 9.7%	28.4% and 15.4%
CN(C)CCOC(=O)C(c1ccccc1)C1(O)CCCC1 (stereo unspecified)		8.35% (inactive)	13.8%	27.5%
NC(N)=NCc1cccc(I)c1		3.74% (inactive)	-19.1%	-12.1%
